In the library only some 4.5% were active in any assay of this set; here they are far more common.
ssDAF-12 act: S. stercoralis DAF-12 activation, primary screen | HEK293 ssDAF-12/GRIP1 lit1-tk-luc reporter, luminescence; % of 3 µM dafachronic acid response | activation, % at 6.8 µM | 1% of 370,000 active;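 active = activation above the mean over all tested compounds plus 3 SD, cut at about 0.9% in these data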
hgDAF12 agonist: hgDAF-12 agonism, primary luciferase screen. HEK293 GAL4-hgDAF12 UAS-luciferase reporter, agonist luminescence; normalized to butyrate control. activation, % at 6.8 µM. 1.8% of 370,000 active. AID 687014;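 active = activation above a cutoff set at the mean of all screened compounds plus 3 SD, cut at about 10% in these data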
GAA850 FXN act: activators of GAA850 frataxin (FXN) promoter; HEK293 lucGAA850 FXN promoter luciferase reporter, 24 h; percent of 10 µM SAHA response; activation, % at 6 µM; 0.56% of 360,000 active; AID 540364;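 active = activation above the average of all compounds screened plus 3 SD, cutoff fixed separately per campaign, cut at about 7.5% in these data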
DAX1 inh-1: inhibits human nuclear receptor DAX1 | P51843 | HEK293 Gal4-DAX1 luciferase reporter, luminescence | inhibition, % at 6.75 µM | 0.99% of 340,000 active | AID 504766;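 active = inhibition above the mean over all tested compounds plus 3 SD, cut at about 4.2% in these data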;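 note: inhibition shows as a rise in luminescence from relieved DAX1 repression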
Target sequence (P51843 207-470 limits assumed): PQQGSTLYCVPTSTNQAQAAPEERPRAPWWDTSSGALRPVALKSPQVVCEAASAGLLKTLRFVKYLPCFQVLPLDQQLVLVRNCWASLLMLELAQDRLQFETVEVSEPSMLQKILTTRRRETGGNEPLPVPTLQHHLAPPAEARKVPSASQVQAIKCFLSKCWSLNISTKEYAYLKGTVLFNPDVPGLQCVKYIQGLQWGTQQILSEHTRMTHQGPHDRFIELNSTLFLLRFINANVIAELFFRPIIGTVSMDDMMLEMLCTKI
hcDAF-12 act: H. contortus DAF-12 activation, primary screen. HEK293 hcDAF-12 lit1-tk-luc reporter, luminescence; 0% DMSO, 100% Δ7-dafachronic acid. activation, % at 6.8 µM. 1.4% of 370,000 active;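 active = activation above the mean of all tested compounds plus 3 SD, cut at about 5.5% in these data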
DAX1 inh-2: blocks DAX1 repression of SF-1 activated StAR promoter; HEK293T StAR-luciferase reporter, SF-1/DAX-1 repression relief; inhibition, % at 6.8 µM; 1.1% of 370,000 active; AID 652010;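 active = inhibition above the mean over all tested compounds plus 3 SD, cut at about 3.6% in these data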;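 note: higher inhibition means more luminescence from relief of DAX-1 repression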
Large screens that a line does not name were inactive.

C/C(=N\NC(=O)c1c[nH]c2ccccc12)c1ccc(C)o1	ssDAF-12 act 2.7, hcDAF-12 act 5.7
O=C(Nc1ccc2c(c1)OCO2)c1ccc(=O)[nH]n1	none
C[C@H]1CCCN1c1cccc2c1S(=O)(=O)N1CC[C@H](C1)O2	none (no result: GAA850 FXN act, DAX1 inh-1)
CCC(=O)NCCc1nc2cc(NC(=O)c3ccccc3OC)ccc2n1C	none
COc1cccc(OCC(C)CN2CCC(C(O)(c3ccccc3)c3ccccc3)CC2)c1 (stereo unspecified)	none (no result: GAA850 FXN act, DAX1 inh-1)
O=C(CCc1c[nH]c2ccccc12)Nc1ccc(Nc2ccccc2)cc1	none (no result: GAA850 FXN act, DAX1 inh-1)
COc1ccc(OC)c(NC(=O)c2ccno2)c1	none
c1ccc(Oc2ccc(-c3ccn[nH]3)cc2)cc1	DAX1 inh-1 4.6
Cc1cccc2c1NC(=O)/C2=C\C(=O)c1cccs1	none
COc1nc(C)nc2c1sc1nc3c(cc12)COC(C)(C)C3	hgDAF12 agonist 13, DAX1 inh-2 3.9
O=C(/C=C/c1ccc([N+](=O)[O-])cc1)N1CCN(c2ccccc2F)CC1	DAX1 inh-1 5.2
O=C(O)CN1C(=O)COc2cc(S(=O)(=O)N3CCCC3)ccc21	DAX1 inh-1 5.8
c1csc(-c2noc(COc3ccc4c(c3)CCCC4)n2)c1	hgDAF12 agonist 12, DAX1 inh-2 4.0
COc1ccc(-c2cc(C(=O)OC(C)C(=O)Nc3c(C)n(C)n(-c4ccccc4)c3=O)c3ccccc3n2)cc1 (stereo unspecified)	none
CC1=C(C(=O)N(C)C)CC(CC(=O)NCC2CCCCC2)C(=O)N1Cc1ccc(F)cc1 (stereo unspecified)	none (no result: GAA850 FXN act, DAX1 inh-1)
COP(=O)(CC(=O)C(Cc1ccccc1)NC(=O)OC(C)(C)C)OC (stereo unspecified)	none (no result: GAA850 FXN act, DAX1 inh-1)
Cc1ccc(OCC(=O)N/N=C/c2c[nH]c3ccccc23)c([N+](=O)[O-])c1	hcDAF-12 act 6.2
O=C(COC(=O)c1cc(S(=O)(=O)N2CCCC2)ccc1O)NCCc1ccccc1	none
CCOc1ccc(CN(C)C(=O)c2cc3ccccc3o2)cc1OC	none
Cc1ccc(N(C(=O)CNC(=O)c2ccco2)C(C(=O)NC2CCCC2)c2cccnc2)cc1C (stereo unspecified)	DAX1 inh-1 4.3
COC(=O)[C@H](C)NC(=O)[C@@H]1CCCN1C(=O)CNP(=O)(OCc1ccccc1)OCc1ccccc1	none (no result: GAA850 FXN act, DAX1 inh-1, DAX1 inh-2)
CCCCNCc1cc2ccccc2o1	DAX1 inh-1 4.5
O=c1c(C(c2ccccc2)c2c(O)nc3n(c2=O)CCS3)c(O)nc2n1CCS2	none
OCCC1CN(Cc2cc(F)ccc2-n2cccn2)CCN1C1CCCC1 (stereo unspecified)	ssDAF-12 act 1.7
Brc1ccc(-c2noc(CCc3ccccc3)n2)cc1	DAX1 inh-1 4.7
CSCCC(N=C(NS(=O)(=O)c1ccccc1)c1ccccc1)C(=O)O (stereo unspecified)	ssDAF-12 act 2.4
CC(C)CC(=O)CC1(O)C(=O)Nc2ccccc21 (stereo unspecified)	none
O=C(NCCCN1CCCC1=O)c1cccc(S(=O)(=O)N2CCN(c3ccc(F)cc3)CC2)c1	none
O=C(NCc1ccc(Cl)cc1)C(=O)NCC1OCCN1C(=O)c1cccs1 (stereo unspecified)	hcDAF-12 act 6.2
Cc1csc(NC(=O)c2cnccn2)n1	none
O=C(Nc1ccc2c(c1)OCCO2)c1cnc2n(c1=O)CCS2	DAX1 inh-2 3.7
COc1cccc(-c2nc(-c3ccccc3)c3ccc(Cl)cc3n2)c1	none (no result: GAA850 FXN act, DAX1 inh-1)
COc1ccccc1-c1cccc([C@@H]2C[C@H]3[C@H](CON3C)CN2C(C)=O)c1	DAX1 inh-2 3.7
C[C@@H]1OC(c2ccccc2)N(C)[C@H]2C[C@H]3c4[nH]c5cccc(-c6ccccc6)c5c4CCN3C[C@@H]12 (stereo partly specified)	none (no result: GAA850 FXN act, DAX1 inh-1)
CC(=C/c1ccccc1)/C=N/NC(=O)c1ccc2nc[nH]c2c1	none
COc1ccc(N2Cc3cccc(C(=O)O)c3C2=O)cc1	none (no result: ssDAF-12 act, hgDAF12 agonist, hcDAF-12 act, DAX1 inh-2)
O=C(N1CCOCC1)N1CCN(c2nc(-c3ccccc3)cs2)CC1	none
O=C(CN1CCN(c2nc(-c3ccccc3)cs2)CC1)Nc1ccc(F)cc1F	none (no result: GAA850 FXN act, DAX1 inh-1)
CCC(OC(=O)c1nsc(Cl)c1Cl)C(=O)NC(C)(C)CC (stereo unspecified)	none
COc1ccc(/C=C2\CCc3c2nc2ccccc2c3C(=O)O)cc1OC	DAX1 inh-2 4.3
O=C(COC(=O)c1c(F)cccc1Cl)NCC1CCCCC1	hgDAF12 agonist 11
Cc1ccccc1OC(=O)C1C(c2ccccc2)C(C(=O)O)C1c1ccccc1 (stereo unspecified)	DAX1 inh-1 5.0
COc1ccc(CN2C(=O)CN(S(C)(=O)=O)CC2(C)c2nnnn2C2CCCCC2)cc1 (stereo unspecified)	none (no result: GAA850 FXN act, DAX1 inh-1)
C=CCOC(=O)/C(=C/c1cccc2ccccc12)NC(=O)c1ccccc1	DAX1 inh-1 4.3
Cc1ncc([N+](=O)[O-])n1CC(=O)Nc1ccccc1	none
CC(C)(C)c1ccc(NC(=S)NCc2cccnc2)cc1	DAX1 inh-1 5.2
COc1ccc2c(c1)cc(C(=O)N[C@@H](Cc1ccccc1)C(=O)O)n2C	none
Cc1nnc(NC(=O)c2cccc(S(=O)(=O)N3CC(c4ccccc4)CC3=O)c2)s1 (stereo unspecified)	none
O=[N+]([O-])c1cc([N+](=O)[O-])c2c(=Nc3ccccc3)n(-c3ccccc3)n(O)c2c1	none
COc1ccc(CNC(=O)COC(=O)c2ccco2)cc1	none
Cc1ccc2nc(-c3ccccc3)cn2c1	none
O=C(Nc1cccc(Cl)c1)c1csc([C@H]2C[C@H](O)[C@@H](CO)O2)n1	hgDAF12 agonist 11 (no result: DAX1 inh-1)
CS(=O)(=O)N(CC(=O)N1CCCCC1)Cc1ccccc1	DAX1 inh-1 5.0
c1ccc2[nH]c(-c3cscn3)nc2c1	hgDAF12 agonist 12
COc1ccccc1C(=O)NNC(=O)c1ccc(O)cc1	none
COc1cc(-c2csc(C)n2)ccc1O	DAX1 inh-1 4.3
CS(=O)(=O)Nc1ccc(C(=O)NCCSCc2ccccc2)cc1	DAX1 inh-1 5.4
Cc1ccc(NC(=O)c2cc(N(C)C)ccc2[P+](=O)O)cc1	hgDAF12 agonist 11, hcDAF-12 act 5.7, DAX1 inh-2 3.7
COc1nc(OC)nc(N2CCC(C(=O)N(C)Cc3ccccc3F)CC2)n1	none (no result: GAA850 FXN act, DAX1 inh-1)
Cc1ccc(S(=O)(=O)N/N=C/c2c[nH]c3ccccc23)cc1	ssDAF-12 act 0.9
O=C(NNS(=O)(=O)c1ccccc1[N+](=O)[O-])c1cccc(Br)c1	none
COc1cccc(NC(=O)c2csc3c2CCCC3)c1	hgDAF12 agonist 11
c1ccc2sc(-c3ccc4c(c3)OCO4)nc2c1	none (no result: ssDAF-12 act, hgDAF12 agonist, hcDAF-12 act, DAX1 inh-2)
COc1ccc(Cn2c(C)cc(O)cc2=O)cc1	none (no result: GAA850 FXN act, DAX1 inh-1)
C/C(=N\NC(=O)c1cc2ccccc2cc1O)c1cccs1	none

Bioassay records (PubChem)
